The source of these data is PubChem BioAssay AID504444 (National Center for Advancing Translational Sciences (NCATS), 2011).

Where “and” joins values, the source holds several entries; their conditions need not be identical. Equal entries are not always repeated. Out of some 360,000 compounds screened, about 7,500 (2.1%) were called active. Roughly 20% stayed inconclusive and do not appear here. What follows is part of a selection rich in actives, with near analogues and random picks from the rest. Unmarked numbers belong to inactive results. The call rests on the fitted dose curve; in most records, active means well fitted inhibition curve with a large enough effect; inconclusive means small, poorly fitted or top-dose-only effect, or effect the other way; inactive means flat fitted curve, though single readings scatter.
On the % scale 0 is the no-effect control and ±100 the full control effect; potency means the concentration at half of the fitted maximal effect.

The test can be described thus: Nrf2 qHTS screen for inhibitors. Further: nearly all actives have a fitted effect of over 60% in size. Conditions: A549 ARE-Fluc reporter, luciferase luminescence, 18-24 h; series mostly up to 46 µM; activity change, negative = inhibition: at the top concentration. Put shortly:
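Two sequential reads on A549 ARE_Fluc cells exposed to compound for 18-24 h: a CellTiter-Fluor fluorescence read for viability, then a luciferase luminescence read for Nrf2/ARE activity.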
Background: In qHTS, concentration-response curves come from the screen itself.
`CCCN(CC(=O)Nc1ccccc1C)C(=O)c1cc(=O)[nH]c2ccccc12`: the “activity change, negative = inhibition” value is 11.2%. With `Cc1c(C(=O)N2CCCC2)oc2c1-c1nn(CC(=O)NCc3ccc(OC(C)C)cc3)cc1CC2`, the Potency was 20.6 µM (active). Turning to `CC(=O)N1c2ccc(S(=O)(=O)N3CCC(C(=O)NC4CCCCC4C)CC3)cc2CC1C` (stereo not drawn), the “activity change, negative = inhibition” value was -27.4%. Still for that read-out and setting: with `OC(COc1ccccc1)CN1CCN(c2cccc(Cl)c2)CC1` (stereo not drawn) the figure was 5.04%; with `O=C(Nc1cc(S(=O)(=O)Nc2ccc(Cl)cc2)ccc1O)c1ccc(F)cc1F`, -0.0591%. On the same count and under the same terms, the value for `CN(C(=O)c1cccc(NC(=O)Cc2ccc(NC(=O)C3CCN(C(=O)C4CCCCC4)CC3)cc2)c1)C1CCC1` was 5.92%; that for `CC(C)OC(=O)c1ccc(NCc2cc(O)ccc2O)cc1Cl` was 16.7%. As for `Cc1ccc(NC(=O)C(C)Sc2nnc(C3CC3)n2C2CC2)cc1S(=O)(=O)N1CCOCC1` (stereo not drawn), the “activity change, negative = inhibition” value is -20.8%. Consider `COc1ccc(CCNC(=O)c2ccc(CS(=O)(=O)c3ccc(Br)cc3)o2)cc1OC`, for which the Potency is 4.11 µM (active). Consider `Cc1cc(C)cc(NS(=O)(=O)c2cc3c(cc2C)NC(=O)CO3)c1`, for which the “activity change, negative = inhibition” value is 18.1%. The same measure, in the same setting: the value for `COC(=O)[C@]1(Cc2ccccc2)N[C@H](CN(C)S(=O)(=O)c2ccc(F)cc2)[C@@H]2C(=O)N(Cc3ccccc3)C(=O)[C@@H]21` was -3.86%. Still for that read-out and setting: with `CCN1CCN(CCCNC(=O)c2ccc3c(c2)sc2nc(-c4ccc(OC)cc4)cn23)CC1` the figure was -26%.

For the compound `CCOc1cc(/C=C(/C#N)c2ccc(Cl)cc2)cc(Cl)c1OCC(=O)O`, the Potency is 8.2 µM (active). Turning to `CCC1CCCCN1C(=S)NC(=O)c1ccco1` (stereo not drawn), the “activity change, negative = inhibition” value was 1.83%. With `CCN(C(=O)c1sc2cc(OC)ccc2c1Cl)c1ccccc1`, the “activity change, negative = inhibition” value is -27.9%. As to `O=C(CN1CCN(C2CCS(=O)(=O)C2)CC1)N1N=C(c2ccc(Cl)cc2)CC1c1ccco1` (stereo not drawn), the “activity change, negative = inhibition” value was -19.2%. Take `Cc1nn(-c2ccc(F)cc2)c(Cl)c1/C=C(/CCC(=O)O)c1nc2ccccc2s1`: the “activity change, negative = inhibition” value is -25%. On the same count and under the same terms, with `COc1ccc(NC(=O)/C(N=Nc2cccc(S(=O)(=O)Nc3ccc(SC(F)F)cc3)c2)=C(\C)O)cc1` the figure was -4.71%. For the compound `COc1ccc2sc(-c3ccc(N(C)C)cc3)c(-c3ccc4cc[nH]c4c3)c2c1`, the “activity change, negative = inhibition” value was 11%. In the case of `CN(C)c1ccc(/C=N\S(=O)(=O)c2ccccc2)cc1`, the “activity change, negative = inhibition” value was 0.274%. As for `CCOc1cc(N2CCOCC2)c(OCC)cc1NC(=O)COc1cccc(Cl)c1`, the “activity change, negative = inhibition” value is -6.27%.

In the case of `CNC(=O)c1cccc2nc3ccccc3nc12`, the Potency was 5.8 µM (active). For the compound `O=C(NCCCN1CCOCC1)c1cn(-c2ccccc2)nc1-c1ccc(F)cc1`, the “activity change, negative = inhibition” value was -5.73%. On the same count and under the same terms, the value for `CCOC(=O)c1cnc(SCC(=O)NCc2ccco2)nc1N` was -21.5%; that for `Cc1cccc(NC(=O)c2nnn(CC(=O)Nc3ccc(C(C)C)cc3)c2N)c1C` was 9.89%.

Take `O=[S+]([O-])(c1ccc2c(c1)OCCO2)N1CCN([S+](=O)([O-])c2c(Cl)cc(Cl)cc2Br)CC1`: the “activity change, negative = inhibition” value is 4.14%. Still for that read-out and setting: the value for `CC(C)(CNC(=O)Cc1ccc(Cl)cc1Cl)N1CCOCC1` was 1.4%; that for `O=C1c2ccccc2C(=O)C1c1ccccc1F` was -0.356%. Same read-out and setting: with `Cc1ccc(-c2cnc(NCc3ccc(C(C)C)cc3)n2C)cc1` the figure was -27.5%.

On to `CCC(C)(C)c1ccc(Oc2ccc(NC(=O)COC(=O)C3=COCCO3)cc2)cc1`, for which the Potency was 8.2 µM (active).

For `CC(=NNC(=S)N1CCCCCC1)c1ccccn1`, the Potency was 1.16 µM (active). Turning to `Cc1ccc(C(=O)CSc2nc(-c3ccccc3)nc3c2CCCC3)c(C)c1`, the “activity change, negative = inhibition” value was -6.25%. Same read-out and setting: the value for `COc1ccc(-c2nc3ccccc3s2)cc1NC(=O)COc1ccccc1C` was 24.6%; that for `CN(NS(=O)(=O)c1cccs1)c1ncc(C(F)(F)F)cc1Cl` was -11.9%. The same measure, in the same setting: with `Cc1cccc(N2CCN(C3=C(c4ccccc4)C(=O)c4ccccc43)CC2)c1C` the figure was -4.19%. In the case of `COC(=O)CN(C(=S)Nc1ccc(Cl)cc1)C1CC(=O)N(c2ccc(OC)cc2)C1=O` (stereo not drawn), the “activity change, negative = inhibition” value was -14.1%. With `Cn1nc(-c2ccccc2)c(CSc2cccc(Cl)c2)c1Cl`, the “activity change, negative = inhibition” value was -17.6%. The same measure, in the same setting: the value for `Cc1cc(C2=NNC(=Nc3ccc(S(=O)(=O)N4CCOCC4)cc3)SC2)c(C)n1CC1CCCO1` (stereo not drawn) was 14%. Consider `O=C(Cc1cccs1)N1CCCC(c2nc(-c3ccc(S(=O)(=O)N4CCCC4)cc3)no2)C1` (stereo not drawn), for which the Potency was 23.1 µM (active).

As to `CCCn1nnnc1NC(=O)COc1ccc(Cl)cc1C`, the Potency was 13 µM (active). With `Cc1cccc2nc(-c3ccc(Cl)s3)c(Nc3ccc4c(c3)OCCO4)n12`, the “activity change, negative = inhibition” value was -12.5%. With `C=CC[C@H](CC(=O)OC(C)(C)C)C(=O)OC[C@H]1CCCN1C(=O)[C@H](CC=C)CC(=O)N(CCO)Cc1ccccc1`, the “activity change, negative = inhibition” value was 6.87%. Turning to `CCOC(=O)c1ccccc1C(=O)N1CCOCCOCCOCC1`, the “activity change, negative = inhibition” value was 14.3%. Still for that read-out and setting: with `CCc1cccc(NC(=O)CN(c2ccc(C)c(C)c2)S(=O)(=O)c2ccsc2C(=O)OC)c1` the figure was 2.91%; with `COc1cccc(/C=N/Nc2ccc(S(=O)(=O)Nc3ccccc3C(=O)O)cc2[N+](=O)[O-])c1O`, -6.93%; with `CCC1(C)Cc2c(sc3nc4n(c(=O)c23)CCCS4)CO1` (stereo not drawn), 1.02%. Regarding `CCOc1ccc(CNC(=O)CCc2c(C)nn(-c3ccc(N4CCCCC4)nn3)c2C)cc1`, the “activity change, negative = inhibition” value is -4.23%. Same read-out and setting: the value for `COc1ccc(Cl)cc1NC(=O)c1sc2nc3c(cc2c1N)CN(C)CC3` was 1.59%; that for `O=C1CC(c2ccccc2)CC2=C1C(c1ccco1)n1nc(C(F)(F)F)nc1N2` (stereo not drawn) was -5.13%. As to `Cn1c(Cc2cccc3ccccc23)nnc1SCC(=O)N1CCN(c2cccc(Cl)c2)CC1`, the Potency is 10.3 µM (active).

Regarding `Cc1cc(C)cc(NC(=O)CSc2oc(-c3ccccc3)nc2S(=O)(=O)c2ccc(Cl)cc2)c1`, the activity change, negative = inhibition was 4.62% [at 9.27 µM].

On to `COc1ccccc1C1C(C#N)=C(N)Oc2c1c(-c1ccccc1)nn2-c1ccccc1` (stereo not drawn), for which the Potency was 20.6 µM (active). Take `CCCS(=O)(=O)N1CCCC(C(=O)N2CCN(c3ccccc3)CC2)C1` (stereo not drawn): the “activity change, negative = inhibition” value was 7.07%. Still for that read-out and setting: the value for `Nn1c(SCC(=O)NC2CCCc3ccccc32)nnc1C1CC1` (stereo not drawn) was -4.73%; that for `COc1cc(OC)cc(-c2c(C#Cc3ccsc3)c3cc(-c4ccc(OC)cc4F)ccc3n2C)c1` was -9.99%; that for `O=C(Cc1ccc(NC(=O)C2CCCN(C(=O)C3CCCCC3)C2)cc1)Nc1cccc(C(=O)N2CCCCC2)c1` (stereo not drawn) was -0.45%. With `CC1CCN(C(=O)c2cc3nc(C4CC4)cc(C(F)(F)F)n3n2)CC1`, the Potency was 18.4 µM (active).

Consider `CC1CCCCN1S(=O)(=O)c1ccc(S(=O)(=O)N(CC(=O)Nc2ccccc2)Cc2cccs2)cc1` (stereo not drawn), for which the “activity change, negative = inhibition” value is -9.35%. Regarding `Cn1c(=O)c2c(nc(NCCc3ccccc3)n2Cc2ccccc2)n(C)c1=O`, the Potency is 14.6 µM (active). Take `CCn1cc2nc(SCc3cccc(F)c3)n(CCc3ccccc3)c(=O)c2n1`: the Potency was 23.1 µM (active). On to `O=C(Nc1ccc(NC(=O)c2ccc3c(c2)OCO3)cc1)c1cccc(Cl)c1`, for which the “activity change, negative = inhibition” value was 3.66%.

`CCc1nc2nc(C)cc(Nc3ccc(F)c(Cl)c3)n2n1`: the “activity change, negative = inhibition” value was -13.4%. The same measure, in the same setting: the value for `CCOC(=O)c1cnc(SCc2nc(N)nc(Nc3ccc(OC)cc3)n2)nc1N` was -25.3%.

`COc1ccc(CCNC(=O)c2ccc(NC(=O)CC3SC(N4CCCCC4)=NC3=O)cc2)cc1OC` (stereo not drawn): the “activity change, negative = inhibition” value was -4.44%.

As to `COC(=O)Cc1ccc(Oc2ncc(C(F)(F)F)cc2Cl)cc1`, the “activity change, negative = inhibition” value was -1.72%.

As for `Cc1cccc(C(CC(=O)NCC2(c3ccccc3)CCCC2)c2ccccc2)c1O` (stereo not drawn), the Potency is 14.6 µM (active). On to `CC(=O)N1c2ccc(S(=O)(=O)N3CCC(C(=O)NCc4ccc(F)cc4)CC3)cc2CC1C` (stereo not drawn), for which the “activity change, negative = inhibition” value was -24.8%.

As for `COc1ccc(NC(=O)C2CCCN(S(=O)(=O)c3cccc4cccnc34)C2)cc1` (stereo not drawn), the Potency was 23.1 µM (active). Turning to `Cc1nc2sc3c(c2c(=O)n1NC(=O)CCl)CCCC3`, the “activity change, negative = inhibition” value was -11.4%. Consider `Cc1ccc(S(=O)(=O)c2cn(Cc3ccccc3)c3cc(N4CCCC4)c(F)cc3c2=O)c(C)c1`, for which the “activity change, negative = inhibition” value is -14.6%.

As to `Cc1ccc(C(=O)OCC(=O)N2CCCCCC2)cc1S(=O)(=O)N1CCOCC1`, the “activity change, negative = inhibition” value was 8.03%. In the case of `CC(C)NC(=O)Nc1cccc2c1O[C@H](CN(C)S(=O)(=O)c1cccs1)[C@@H](C)CN([C@H](C)CO)C2=O`, the “activity change, negative = inhibition” value was 4.9%. With `COc1ccc(-c2onc(C)c2C)cc1S(=O)(=O)NCc1cccs1`, the “activity change, negative = inhibition” value was -14.2%. Still for that read-out and setting: the value for `CSCCC(NS(=O)(=O)c1ccc(C)cc1)C(=O)N(C)CC(=O)Nc1ccccc1Br` (stereo not drawn) was -2.63%; that for `Cc1cc2c(cc1C)NC1(C[C@H]3CCC(=O)N4CC[C@@H](C1)[C@@H]34)C(=NC(C)(C)CC(C)(C)C)N2` (stereo partly drawn) was -23.5%; that for `Cc1ccc(C(=O)c2ccc(N3CCN(C)CC3)c([N+](=O)[O-])c2)cc1` was -7.25%. Still for that read-out and setting: with `CCCCOc1ccc(CN2C(=O)C(=O)c3cc(Br)cc(C)c32)cc1OC` the figure was -12.3%. As for `COc1cc(/C=N/NC(=O)c2ccccc2)ccc1OS(=O)(=O)c1ccccc1`, the “activity change, negative = inhibition” value is 0.205%. On the same count and under the same terms, the value for `COc1cc2c(cc1OC)C(c1ccncc1)CC(=O)N2` (stereo not drawn) was 9.55%.

For `COc1ccc(NS(=O)(=O)c2ccc(NC(=O)c3ccc(N(C)S(C)(=O)=O)cc3)cc2)cc1`, the Potency was 16.4 µM (active). For `COc1ccc(C)cc1Nc1nc2ccccc2c2nnc(C)n12`, the “activity change, negative = inhibition” value is 18.3%. For the compound `CCOc1ccc(S(=O)(=O)c2cn(Cc3ccccc3)c3ccc(OCC)cc3c2=O)cc1`, the “activity change, negative = inhibition” value was 2.51%. On the same count and under the same terms, with `COc1ccc(CCNC(=O)CSc2nnc3ccc(-c4ccncc4)nn23)cc1` the figure was -30%; with `CCc1ccc(S(=O)(=O)n2ccnc2)cc1`, 29.8%; with `CC(C)N(C(=O)CSc1nc(COc2ccccc2)nc2ccccc12)C(C)C`, -10.9%.

For `CCOc1ccc(N(CC(=O)NC2CCCCCC2)S(=O)(=O)c2c(C)[nH]c(=O)[nH]c2=O)cc1`, the “activity change, negative = inhibition” value is -13.3%. For the compound `Cc1ccc(S(=O)(=O)N2CCN(c3ncnc4ccccc34)CC2)cc1`, the Potency was 2.31 µM (active) and 8.2 µM (active). For `O=C1N[C@H](Cc2c[nH]c3ccccc23)COC(=O)[C@H](Cc2ccc(F)cc2)C/C=C\C[C@H]1CC(=O)N(CCO)Cc1ccccc1`, the “activity change, negative = inhibition” value was -16.1%.
